DUSP3 inh – VHR1 phosphatase inhibitors, primary screen, biochemical, absorbance, uHTS; inhibition, % at 13.3 µM; recombinant VHR phosphatase, pNPP absorbance; 290,000 compounds, 0.52% hits; in the data active means inhibition above about 50%
Target sequence (P51452 whole entry, looked up): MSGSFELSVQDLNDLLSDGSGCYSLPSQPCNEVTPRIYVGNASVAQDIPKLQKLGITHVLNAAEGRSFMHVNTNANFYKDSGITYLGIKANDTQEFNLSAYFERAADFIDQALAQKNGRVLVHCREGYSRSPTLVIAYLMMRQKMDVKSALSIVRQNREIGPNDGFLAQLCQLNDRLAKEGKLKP
PriA SSB inh – inhibitors of Klebsiella pneumoniae PriA binding to SSB C-terminal tail, primary screen, biochemical, AlphaScreen | PriA–SSB C-terminal tail interaction (Klebsiella pneumoniae) | AlphaScreen SSBct-PriA binding, biotinylated peptide | inhibition, % at 33 µM | 430,000 compounds, 0.6% hits | AID 1272365, 2023; in the data active means inhibition mostly above about 37%, no sharp cut-off; inactive means mostly below about 20%;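 further: plate controls were negative control peptide for no effect and reference peptide for full effect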
PfHsp40 yeast – rescue of yeast from PfHsp40 toxicity, primary screen, S. cerevisiae, ATP luminescence. growth rescue, % at 12.5 µM. S. cerevisiae expressing PfHsp40, growth rescue. 340,000 compounds, 0.68% hits; in the data active means growth rescue above about 28%, passing the limit was not always enough; inconclusive means no clear call, values can overlap the other calls;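 further: yeast W303a lacking pdr1 and pdr3 grown in galactose medium; growth measured after three days at 30 °C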
ugtP null kill – growth inhibition of ugtP-null S. aureus, primary screen, RN4220 ugtP deletion, OD600. 16 h. growth inhibition, % (no concentration beside the values). 330,000 compounds, 0.54% hits; in the data active means growth inhibition above about 68%;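 further: plate controls were untreated wells for no effect and antibiotic for full effect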
Mtb hypoxia rep – PubChem AID 1159583. M. tuberculosis hypoxia-regulated fluorescent reporter, fluorescence. 300,000 compounds, 0.1% hits. fluorescence inhibition, % (no concentration beside the values); in the data active means fluorescence inhibition mostly above about 23%, no sharp cut-off; inactive means mostly below about 17%
RN4220 kill – growth inhibition of S. aureus RN4220, primary screen, OD600; inhibition, % (no concentration beside the values); 330,000 compounds, 0.33% hits; 16 h; in the data active means inhibition above about 85%;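 further: plate controls were untreated cells for no effect and reference antibiotic for full effect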
Active calls of the source: *; ? = inconclusive; · = no result given; + = active, no number. This is a sample that favours compounds with a hit; in the whole collection about 1.8% have one here.

SMILES	DUSP3 inh	PriA SSB inh	PfHsp40 yeast	ugtP null kill	Mtb hypoxia rep	RN4220 kill
COc1cccc(C=NNC(=O)c2cc(C34CC5CC(CC(C5)C3)C4)[nH]n2)c1	·	-2	·	-37	·	-6
O=C(CN1c2ccccc2Sc2ccccc21)NNC(=S)Nc1ccc(Cl)cc1	6	11	75*	-5	16	-5
CCOC(=O)C1CCCN(C2CC(=O)N(c3cccc(C(F)(F)F)c3)C2=O)C1 (configuration not stated)	4	-4	44*	7	7	6
COC(=O)c1ccsc1NC(=O)CSc1ccc(C)cc1	·	-14	·	·	·	·
Cc1noc(Cn2c(=O)c3cc4c(cc3n(CC(N)=O)c2=O)OCO4)n1	·	-3	·	·	·	·
O=C(Nc1ncccc1O)c1cccc(S(=O)(=O)N2CCc3ccccc32)c1	2	17	66*	-10	8	-13
O=C(NC(=S)Nc1ccc(F)cc1)C1CCCCC1	10	7	5	20	24	5
CCCCCCCCCCCCCCCCCC(=O)N/N=C/c1ccc(Sc2cccc3cccnc23)o1	·	+	·	·	·	·
CN1CCN(C(=S)c2cn(Cc3cccc(F)c3)c3ccccc23)CC1	33	25	-1	5	12	5
CC1CCCCN1CCCNC(=O)c1nn(C)c2c1CS(=O)(=O)c1ccccc1-2 (configuration not stated)	59*	-6	4	2	5	1
O=C(CSc1ccc(-c2ccccn2)nn1)NCc1ccc(F)cc1	29	3	248*	-1	13	6
COc1ccc(S(=O)(=O)C2CN(C(=O)c3ccccn3)C2)cc1	·	-19	·	·	·	·
CCOc1ccc(S(=O)(=O)NC(=O)c2ccccc2)cc1	-3	-14	-1	2	-3	4
O=C(O)c1cccc2c1-c1ccccc1/C2=N\Nc1ccccc1	-15	·	·	·	·	·
CC(=O)c1cccc(NC(=O)c2ccc(=O)n(Cc3ccc(F)cc3)n2)c1	·	1	·	·	·	·
COc1ccc(Cc2n[nH]c(=S)n2NC(=O)Nc2ccc(Cl)c(Cl)c2)cc1	-12	-8	0	100*	2	100*
Cc1cc(NC(=O)CSc2nc3ccc(N4CCOCC4)cc3c(=O)n2Cc2ccccc2)n[nH]1	·	0	·	·	·	·
N=c1oc2ccccc2cc1-c1nc(-c2ccc(Cl)cc2)cs1	-36	-8	86*	6	1	1
Cc1cc(C)nc(NC(N)=NC(C)c2ccccc2)n1 (configuration not stated)	16	-10	·	94*	24	6
CCOC(=O)c1ccc(NC(=O)CSc2nnc(CNC(=O)c3c(F)cccc3F)o2)cc1	·	1	·	·	·	·
CC1CN(c2oc(Cc3cccc4ccccc34)nc2C#N)CC(C)O1 (configuration not stated)	23	52*	5	3	9	2
Cc1scc(C(=O)NN=Cc2ccco2)c1C	·	-24	·	0	17	2
COc1ccccc1CNn1c(-c2cccc(C)c2)nc2ccccc2c1=O	5	-6	42*	-11	4	3
CCOC(=O)C1=C(c2ccccc2)N=C(SCC(=O)N(CC)CC)C(C#N)C1c1ccco1 (configuration not stated)	·	3	·	·	·	·
NC(=S)NN=Cc1coc2cc(Br)ccc2c1=O	·	-8	·	-4	11	4
SMILES	DUSP3 inh	PriA SSB inh	PfHsp40 yeast	ugtP null kill	Mtb hypoxia rep	RN4220 kill
CCOC(=O)C(CC)/C(C)=N\NC(=O)c1ccccc1O (configuration not stated)	-13	·	110*	·	·	·
CC1CCCCC1NC(=O)/C(C#N)=C/c1ccccc1F (configuration not stated)	-1	1	111*	46	7	46
CC(=O)Nc1ccc(C2=NNC(=Nc3cccc(S(=O)(=O)N(C)C)c3)SC2)cc1	15	53*	-1	-2	10	4
CC(=O)N1CCc2c(sc(NC(=O)Cc3ccc(F)cc3)c2C#N)C1	-9	60*	1	-2	-5	4
NC(=NOC(=O)Cc1ccccc1)c1ccccn1	·	-16	·	·	·	·
Cc1cc(S(=O)(=O)N2CCN(c3ccccn3)CC2)ccc1F	23	-5	0	2	3	2
CCOC(=O)NC(=O)CSc1nc2ccccc2[nH]1	25	-18	-1	6	9	-2
O=C(c1cccnc1)N1CCc2ccccc21	-9	-7	1	-2	0	2
CCN1CCN(C(c2ccccc2)c2nnnn2Cc2ccc3c(c2)OCO3)CC1 (configuration not stated)	52*	-10	0	13	8	4
O=C(O)c1cccc(NN=C2c3ccccc3-c3ccccc32)c1	5	12	269*	38	-9	15
Cc1cc(C)n(-c2ncc(NC(=O)CNC(=O)c3ccccc3)cn2)n1	·	-8	·	·	·	·
CCCCC1S/C(=N/N=Cc2ccco2)NC1=O (configuration not stated)	·	·	·	6	7	5
CC1CCc2c(sc(NC(=O)CSc3ncn[nH]3)c2C#N)C1 (configuration not stated)	27	-2	1	4	10	0
Oc1c(C(Nc2cccc(C(F)(F)F)c2)c2cccnc2)ccc2cccnc12 (configuration not stated)	-7	-2	382*	-6	3	14
Nc1ccc2nc(CCCCCCCCc3nc4ccc(N)cc4[nH]3)[nH]c2c1	37	49*	-2	7	4	4
CSc1nc2sc3c(c2c(=O)n1C)CCC3	-4	3	2	10	23	8
O=C(/C=C/c1cccc([N+](=O)[O-])c1)NC1CC2CCC1C2 (configuration not stated)	-1	10	51*	10	12	6
O=C(CCS(=O)(=O)c1ccc(Cl)cc1)N(Cc1ccccn1)c1nc2ccccc2s1	·	0	·	·	·	·
CCNC(=S)NNC(=O)c1ccccc1Cl	-3	-4	0	19	1	4
Cn1c(C=O)c(C#Cc2ccccc2)c2ccccc21	·	-159	0	100*	2	-3
COc1ccc(CN2CCC(Oc3ccc(C(=O)NCc4ccccn4)cc3)CC2)c(F)c1	57*	4	0	10	2	1
Cc1ccc2nc3c(cc2c1)c(C)nn3-c1ccccc1	-29	-78	-1	20	1	-15
CCOc1ccc(C(=O)NC2C(=O)N3C(C(=O)O)=C(COC(C)=O)CSC23)cc1OCC (configuration not stated)	·	-8	0	24	-1	41
Cc1cc2cc(CNC(=O)Nc3c[nH]c4ccccc34)ccc2[nH]1	·	33*	·	·	·	·
Cn1cnc([N+](=O)[O-])c1S(=O)(=O)Oc1ccc(Cl)cc1	·	-16	233*	43	·	34
COc1ccc(C(=O)NC(Cc2ccccc2)c2ccc3c(c2)OCCCO3)cc1 (configuration not stated)	2	-19	0	4	-7	1
O=C1C(Cl)=C(Nc2ccccc2O)C(=O)N1CCc1ccccc1	2	18	142*	1	5	3
CCCN1CCCc2cc(CCNC(=O)c3c(OC)cccc3OC)ccc21	·	80*	·	·	·	·

Assay outcomes (PubChem)
